Here are results for 23 molecules from PubChem BioAssay (NCATS).

Records with an inconclusive call do not appear. The source made the active and inactive calls. Unless noted, calls come from the whole dose curve; as a rule, active = well fitted curve in the direction sought with a large enough effect; inconclusive = small, poorly fitted or top-dose-only effect, or another doubt; inactive = no such curve, though single readings can be large; an effect the other way counts as inactive or inconclusive.

The target in assay [1] is Rap guanine nucleotide exchange factor 3 (Homo sapiens) (UniProt O95398). The assay can be described thus: Confirmatory qHTS for agonist of cAMP-regulated guanine nucleotide exchange factor 3 (EPAC1) (AID 1645881;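 note: EPAC1 catalysed release of BODIPY-GDP from Rap1B seen as fluorescence loss; 100% = effect of cAMP agonist control; nearly all actives have a fitted effect of over 75% in size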). (Quantitative high-throughput screening tests each substance at several concentrations.)
Sequence of Rap guanine nucleotide exchange factor 3 (Homo sapiens) (O95398 whole entry, looked up): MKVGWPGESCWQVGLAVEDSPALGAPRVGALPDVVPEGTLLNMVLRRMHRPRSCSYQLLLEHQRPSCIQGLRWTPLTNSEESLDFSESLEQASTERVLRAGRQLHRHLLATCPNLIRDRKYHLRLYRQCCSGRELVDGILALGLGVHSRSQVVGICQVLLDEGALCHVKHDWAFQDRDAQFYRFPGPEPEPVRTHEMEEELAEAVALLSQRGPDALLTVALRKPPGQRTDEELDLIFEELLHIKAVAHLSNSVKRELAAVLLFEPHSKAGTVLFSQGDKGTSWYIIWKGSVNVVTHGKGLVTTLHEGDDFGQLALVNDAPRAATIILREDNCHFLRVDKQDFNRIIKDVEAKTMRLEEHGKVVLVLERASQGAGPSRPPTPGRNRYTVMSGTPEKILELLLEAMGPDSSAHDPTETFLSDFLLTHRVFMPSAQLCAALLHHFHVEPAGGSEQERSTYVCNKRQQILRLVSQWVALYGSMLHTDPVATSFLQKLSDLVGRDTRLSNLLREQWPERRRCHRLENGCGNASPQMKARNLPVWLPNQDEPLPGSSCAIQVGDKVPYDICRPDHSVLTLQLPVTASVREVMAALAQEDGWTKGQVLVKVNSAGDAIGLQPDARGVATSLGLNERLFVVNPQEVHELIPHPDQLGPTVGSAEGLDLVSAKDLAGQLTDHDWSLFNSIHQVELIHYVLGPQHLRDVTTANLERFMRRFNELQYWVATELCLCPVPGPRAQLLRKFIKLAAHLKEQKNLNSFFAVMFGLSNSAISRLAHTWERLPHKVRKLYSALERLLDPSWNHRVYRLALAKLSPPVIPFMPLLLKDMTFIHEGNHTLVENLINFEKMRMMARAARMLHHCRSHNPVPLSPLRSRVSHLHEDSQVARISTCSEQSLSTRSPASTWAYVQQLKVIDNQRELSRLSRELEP
The target in assay [2] is Rap guanine nucleotide exchange factor 4 (Homo sapiens) (UniProt Q8WZA2). The assay can be described thus: Confirmatory qHTS for agonist of cAMP-regulated guanine nucleotide exchange factor 4 (EPAC2) (AID 1645884).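 Note: nucleotide exchange releases bodipy-GDP from Rap1 and this lowers its fluorescence; % is set by controls: 0 for no effect and ±100 for the full control effect; nearly all actives have a fitted effect of over 65% in size.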
Sequence of Rap guanine nucleotide exchange factor 4 (Homo sapiens) (Q8WZA2 whole entry, looked up): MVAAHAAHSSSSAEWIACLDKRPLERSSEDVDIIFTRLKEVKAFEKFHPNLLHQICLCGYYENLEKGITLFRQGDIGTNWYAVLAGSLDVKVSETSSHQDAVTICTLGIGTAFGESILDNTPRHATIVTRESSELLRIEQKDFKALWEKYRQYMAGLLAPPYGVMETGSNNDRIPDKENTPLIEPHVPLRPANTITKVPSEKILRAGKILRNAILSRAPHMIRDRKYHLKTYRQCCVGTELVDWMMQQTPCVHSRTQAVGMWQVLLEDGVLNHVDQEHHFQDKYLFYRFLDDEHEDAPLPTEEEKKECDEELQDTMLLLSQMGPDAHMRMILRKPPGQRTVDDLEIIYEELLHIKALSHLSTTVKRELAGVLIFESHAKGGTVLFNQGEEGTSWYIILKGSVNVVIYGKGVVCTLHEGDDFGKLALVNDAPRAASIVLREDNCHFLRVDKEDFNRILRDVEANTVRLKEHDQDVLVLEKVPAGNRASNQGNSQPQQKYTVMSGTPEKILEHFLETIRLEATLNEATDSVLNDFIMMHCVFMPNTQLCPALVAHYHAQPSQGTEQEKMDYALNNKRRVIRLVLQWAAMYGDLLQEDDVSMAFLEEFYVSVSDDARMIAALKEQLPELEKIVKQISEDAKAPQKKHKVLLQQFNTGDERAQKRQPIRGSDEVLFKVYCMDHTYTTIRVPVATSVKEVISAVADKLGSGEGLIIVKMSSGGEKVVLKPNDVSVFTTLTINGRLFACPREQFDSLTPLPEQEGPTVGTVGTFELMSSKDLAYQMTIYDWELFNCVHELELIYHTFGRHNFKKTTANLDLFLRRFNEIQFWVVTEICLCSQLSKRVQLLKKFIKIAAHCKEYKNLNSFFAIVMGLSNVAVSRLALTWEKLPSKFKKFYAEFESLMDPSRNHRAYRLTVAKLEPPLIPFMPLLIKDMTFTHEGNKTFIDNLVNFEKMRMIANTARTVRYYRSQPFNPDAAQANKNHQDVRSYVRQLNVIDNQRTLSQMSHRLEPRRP
Assay [3] has the same target. The assay can be described thus: Confirmatory qHTS for antagonist of cAMP-regulated guanine nucleotide exchange factor 4 (EPAC2) (AID 1645885). For activity change, negative = inhibition: % is set by controls: 0 for no effect and ±100 for the full control effect. Note: nearly all actives have a fitted effect of over 25% in size.
The target of assay [4] is Rap guanine nucleotide exchange factor 3 (Homo sapiens) (UniProt O95398). The assay can be described thus: Counterscreen qHTS for antagonist of cAMP-regulated guanine nucleotide exchange factor 3 (EPAC1) (AID 1645888).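 Note: fluorescence loss as bound BODIPY-GDP is released from Rap1B; % of control where 0% means no effect.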 The gist of the method:
(§1)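 Measured: fluorescence of BODIPY-GDP bound to Rap1B, which falls as exchange proceeds. Conditions include 50 uM competing GDP, 5 and 30 min reads, and a later cAMP challenge for antagonist detection.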

Assay [5] shares this target. The assay can be described thus: Counterscreen qHTS for agonist of cAMP-regulated guanine nucleotide exchange factor 3 (EPAC1) (AID 1645889). Note: % of control where 0% means no effect; nearly all actives have a fitted effect of over 40% in size. The essentials: as §1
In general terms: The purpose of a counterscreen is to sort out artefacts and off-target activity.

Assay [6] is described as follows: NFAT Signaling Pathway (AID 444; active = well fitted curve in either direction with a large enough effect, not every such curve was filed as active;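 note: carbachol stimulus at about its EC50 of 1 µM final; % is set by controls: 0 for no effect and ±100 for the full control effect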). The settings on record: Jurkat NFAT-bla M1, carbachol, beta-lactamase ratio, 5 h; at 17.2 µM (top of the series). The essentials: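 Jurkat cells carrying an NFAT-driven β-lactamase reporter and co-transfected muscarinic M1 receptor were treated with compound plus carbachol (1 uM final, an EC50 level) for 5 h at 37 °C. CCF4 loading followed for 1 h at RT; 460/530 nm ratio gave %activity.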

Assay [7] is described as follows: qHTS Assay for Identification of Small Molecule Agonists for Hypoxia Response Element Signaling Pathway (AID 914; active = well fitted activation curve with a large enough effect in the signal ratio, with a control signal flat, not every such curve was filed as active; the % refers to the signal ratio; note: potency is the fitted concentration of half-maximal effect). The settings on record: ME-180 (cervical carcinoma) HRE-bla reporter, beta-lactamase ratio, CoCl2, 17 h; activation: hits give high values. The gist of the method: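 AC50 values come from titration-series %Activity, taken as the 460/530nm ratio of CCF4 fluorescence (excitation 405nm). CellSensor HRE-bla ME-180 cells were treated 17 hours at 37 C with compound plus an EC50 level of CoCl2.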

Assay [8] deals with Tyrosyl-DNA phosphodiesterase 1 (Homo sapiens) (UniProt Q9NUW8). Description: Confirmation Assay for Inhibitors of Tyrosyl-DNA Phosphodiesterase (TDP1) (AID 489007). Note: potency is the fitted concentration of half-maximal effect; nearly all actives have a fitted effect of over 40% in size. The settings on record: recombinant human TDP1 enzymatic activity, dose-response. The gist of the method:
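AlphaScreen read-out: streptavidin donor and anti-FITC acceptor beads (10 ug/ml) bind intact substrate, so Tdp1 removal of tyrosine-FITC lowers signal. Enzyme 1 nM, substrate 15 nM, 5 min reaction at room temperature after 15 min compound preincubation.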

Sequence of Tyrosyl-DNA phosphodiesterase 1 (Homo sapiens) (Q9NUW8 whole entry, looked up): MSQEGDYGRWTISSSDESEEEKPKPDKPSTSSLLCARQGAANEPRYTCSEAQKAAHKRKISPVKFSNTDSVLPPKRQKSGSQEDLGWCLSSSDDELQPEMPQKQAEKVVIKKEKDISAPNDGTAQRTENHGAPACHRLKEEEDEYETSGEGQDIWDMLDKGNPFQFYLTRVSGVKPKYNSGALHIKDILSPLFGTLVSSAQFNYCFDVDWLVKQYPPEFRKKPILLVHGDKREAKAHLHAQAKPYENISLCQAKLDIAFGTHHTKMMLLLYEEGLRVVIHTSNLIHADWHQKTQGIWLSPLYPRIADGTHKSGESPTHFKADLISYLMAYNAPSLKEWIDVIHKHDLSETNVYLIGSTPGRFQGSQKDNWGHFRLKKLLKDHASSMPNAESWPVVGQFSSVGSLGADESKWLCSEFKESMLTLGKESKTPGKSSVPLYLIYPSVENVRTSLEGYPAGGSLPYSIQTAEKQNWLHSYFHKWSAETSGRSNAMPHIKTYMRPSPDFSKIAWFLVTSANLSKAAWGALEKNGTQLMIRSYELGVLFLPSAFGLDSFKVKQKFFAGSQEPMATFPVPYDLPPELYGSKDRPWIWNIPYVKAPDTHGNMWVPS

`O=C1NC(=O)N(CCc2ccc(F)cc2)C(=O)/C1=C/c1ccco1`: the Potency entry in assay [1] was “inactive”. The activation in assay [2] was 1.5% [at 17.1 µM, percent relative to cAMP agonist control] (inactive); in assay [5] it was 10.6% [at 30.8 µM] (inactive). The activity change, negative = inhibition is -8.03% [at 12.7 µM] (inactive) in assay [3] and -2.28% [at 30.8 µM] (inactive) in assay [4].

For `O=C1NC(=O)N(Cc2ccccc2)C(=O)/C1=C\c1ccco1`, the Potency result in assay [1] was “inactive”. For the same molecule, the activation in assay [2] was 4.68% [at 17.1 µM, percent relative to cAMP agonist control] (inactive); in assay [5], 12.3% [at 30.8 µM] (inactive). Moreover, the activity change, negative = inhibition in assay [3] is 4.49% [at 12.7 µM] (inactive); in assay [4], 0.623% [at 30.8 µM] (inactive).

On to `Cn1cccc1/C=C1\C(=O)NC(=O)N(Cc2ccccc2Cl)C1=O`, for which the Potency entry in assay [1], in assay [2], in assay [3] and in assay [5] was “inactive” each time. Besides, in assay [4], the result was inactive.

As to `Nc1c(C(=O)NCc2ccco2)c2nc3ccccc3nc2n1Cc1ccc(F)cc1`, the activity change, negative = inhibition in assay [6] was 108% [activator] (active). Further, the Potency in assay [7] was 7.94 µM (active). The Potency entry in assay [1], in assay [2], in assay [3] and in assay [5] was “inactive” in each case. Besides, the molecule was classed as inactive in assay [4].

As for `Nc1c2c(nc3sc4c(c13)CCCC4)CCCC2`, in assay [1], the Potency result is “inactive”. In addition, the activation in assay [2] was 3.84% [at 17.1 µM, percent relative to cAMP agonist control] (inactive); in assay [5] it was 3.23% [at 30.8 µM] (inactive). Also, the activity change, negative = inhibition in assay [3] is -3.15% [at 12.7 µM] (inactive); in assay [4], 4.03% [at 30.8 µM] (inactive).

On to `CCCCC/C(=N/O)c1c(C)[nH]c2ccccc12`, for which the Potency result in assay [1], in assay [2], in assay [3] and in assay [5] was “inactive” in each case. In addition, the outcome in assay [4] was inactive.

On to `NC(=O)c1ccc(N=Cc2c(O)n(Cc3ccco3)c(=O)[nH]c2=O)cc1`, for which the Potency in assay [8] is 14.1 µM (active). Also, the Potency result in assay [1], in assay [2], in assay [3] and in assay [5] was “inactive” throughout. Besides, the result in assay [4] was inactive.

Regarding `Cc1cccc(C)c1-n1nnnc1C(c1ccccc1OC(F)(F)F)N1CCC(n2c(=O)[nH]c3ccccc32)CC1` (configuration not stated), the Potency result in assay [1], in assay [2], in assay [3] and in assay [5] was “inactive” each time. The outcome in assay [4] was inactive.

On to `CC(c1ccccc1)(c1ccccc1)c1ccncc1`, for which the Potency entry in assay [1] is “inactive”. In assay [2], the activation was 0% [at 17.1 µM, percent relative to cAMP agonist control] (inactive). The activity change, negative = inhibition in assay [3] is -28.4% [at 12.7 µM] (inactive); in assay [4] it was -6.49% [at 30.8 µM] (inactive).

Take `CCOC(=O)[C@]12Cc3cc(OC)ccc3[C@H]1N(C1CCCCC1)C(=O)c1ccccc12`: the Potency result in assay [1], in assay [2] and in assay [5] was “inactive” in each case. The call in assay [4] was inactive.

As to `COc1ccc(-n2nnnc2C(c2ccccc2OC(F)(F)F)N2CCC(n3c(=O)[nH]c4ccccc43)CC2)cc1` (configuration not stated), the Potency entry in assay [1] is “inactive”. Also, the activation is 2.83% [at 17.1 µM, percent relative to cAMP agonist control] (inactive) in assay [2] and 2.08% [at 30.8 µM] (inactive) in assay [5]. In assay [3], the activity change, negative = inhibition was -5.88% [at 12.7 µM] (inactive).

Regarding `COCCNC(=O)c1c(N)n(CCC(C)C)c2nc3ccccc3nc12`, the Potency entry in assay [1] is “inactive”. For the same molecule, the activation in assay [2] is 10.8% [at 17.1 µM, percent relative to cAMP agonist control] (inactive); in assay [5], 26.5% [at 30.8 µM] (inactive). In addition, the values for the activity change, negative = inhibition in assay [3] and in assay [4] were -8.1% [at 12.7 µM] (inactive) and -2.48% [at 30.8 µM] (inactive), respectively.

`COCCNC(=O)Cn1cc(/C=C2\C(=O)NC(=O)N(c3ccccc3F)C2=O)c2ccccc21`: the Potency entry in assay [1], in assay [2] and in assay [3] was “inactive” throughout. The molecule was called inactive in assay [4].

Turning to `COc1cccc(C(c2nnnn2Cc2ccccc2)N2CCC(n3c(=O)[nH]c4ccccc43)CC2)c1OC` (configuration not stated), the Potency result in assay [1] and in assay [2] was “inactive” throughout. In addition, the outcome in assay [4] was inactive.

On to `CCC(C)c1ccc(N2C(=O)NC(=O)/C(=C/c3cccn3CCOc3ccc(C)cc3)C2=O)cc1` (configuration not stated), for which the Potency result in assay [1], in assay [2], in assay [3] and in assay [5] was “inactive” throughout.

In the case of `Cn1ncnc2c(=O)n(C)c(=O)nc1-2`, the Potency entry in assay [1], in assay [2], in assay [3] and in assay [5] was “inactive” each time. In addition, the molecule was called inactive in assay [4].

For `COc1cccc(C(c2nnnn2C2CCCCC2)N2CCC3(CC2)C(=O)NCN3c2ccccc2)c1OC` (configuration not stated), the Potency result in assay [1] and in assay [2] was “inactive” throughout. For the same molecule, the result in assay [4] was inactive.

`Cn1cccc1/C=C1\C(=O)NC(=O)N(Cc2ccco2)C1=O`: in assay [8], the Potency was 14.1 µM (active). In addition, the Potency result in assay [1] is “inactive”. For the same molecule, the activation in assay [2] was 8.15% [at 17.1 µM, percent relative to cAMP agonist control] (inactive); in assay [5] it was 7.31% [at 30.8 µM] (inactive). The values for the activity change, negative = inhibition in assay [3] and in assay [4] were -7.91% [at 12.7 µM] (inactive) and -2.64% [at 30.8 µM] (inactive), respectively.

On to `COc1ccc(N2C(=O)/C(=C/C=C/c3ccccc3[N+](=O)[O-])C(=O)NC2=S)cc1`, for which the Potency result in assay [1] is “inactive”. Also, the activation in assay [2] is 17.4% [at 17.1 µM, percent relative to cAMP agonist control] (inactive); in assay [5], 4.75% [at 30.8 µM] (inactive). For the same molecule, the activity change, negative = inhibition in assay [3] is 0.334% [at 12.7 µM] (inactive); in assay [4] it was 15.6% [at 30.8 µM] (inactive).

Take `Cn1cccc1/C=C1\C(=O)NC(=O)N(Cc2ccccc2)C1=O`: the Potency entry in assay [1], in assay [2] and in assay [3] was “inactive” throughout. Further, in assay [4], the outcome was inactive.

Take `Cc1cc(C=C2C(=O)NC(=S)NC2=O)c(C)n1C1CCCC1`: the Potency entry in assay [1], in assay [2], in assay [3] and in assay [5] was “inactive” throughout. In assay [4], the call was inactive.

With `CCOC(=O)[C@]12Cc3cc(Cl)ccc3[C@H]1N(CC(=O)OC)C(=O)c1ccccc12`, the Potency result in assay [1], in assay [2] and in assay [5] was “inactive” each time. Also, in assay [4], the outcome was inactive.

Consider `CCCNC1=C(C)C(=O)C2=C(C1=O)C(COC(N)=O)[C@]1(OC)C3NC3CN21` (some centres not stated), for which the Potency entry in assay [1], in assay [2] and in assay [3] was “inactive” each time. Moreover, in assay [4], the molecule was classed as inactive.
